GLP1R ag = qHTS of GLP-1 Receptor Agonists; Glucagon-like peptide 1 receptor (Homo sapiens), P43220; HEK293 GLP-1R CRE-luciferase, luminescence, 4-6 h; cells express a hypersensitive GLP-1R form; Potency, µM (highest dose often 45.6 µM), hits mostly activators; 0.007% of 380,000 active
Target sequence (P43220 whole entry, looked up): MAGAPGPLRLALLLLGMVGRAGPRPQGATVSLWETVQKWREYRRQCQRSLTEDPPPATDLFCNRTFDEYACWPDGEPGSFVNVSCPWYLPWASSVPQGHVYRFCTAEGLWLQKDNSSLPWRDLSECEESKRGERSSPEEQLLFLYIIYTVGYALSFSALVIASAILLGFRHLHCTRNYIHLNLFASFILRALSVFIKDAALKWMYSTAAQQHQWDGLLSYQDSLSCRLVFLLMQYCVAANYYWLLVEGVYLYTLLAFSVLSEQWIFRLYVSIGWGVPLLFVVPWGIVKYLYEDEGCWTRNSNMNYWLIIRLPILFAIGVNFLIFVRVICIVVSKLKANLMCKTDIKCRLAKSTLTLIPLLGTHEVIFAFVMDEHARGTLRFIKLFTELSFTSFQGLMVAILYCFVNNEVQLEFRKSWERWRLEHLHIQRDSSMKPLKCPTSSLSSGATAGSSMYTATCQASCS
GLP-1R inv ag = qHTS of GLP-1 Receptor Inverse Agonists (Inhibition Mode) | HEK293 GLP-1R CRE-luciferase, luminescence, 24 h; GLP-1R form is constitutively active | Potency, µM (titrated, usually from 38.3 µM), usual class: inhibitors | 1.6% of 410,000 active; further: nearly all actives have a fitted effect of over 55% in size
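Using stably transfected HEK293 (constitutively active GLP-1R, cAMP-luciferase reporter), compounds were incubated 24 hr and luciferase measured by luminescence.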
GLP1R cytotox = qHTS of GLP-1 Receptor Inverse Agonists: Cytotox Screen | AID 624418, 2012 | HEK293 cAMP-luciferase reporter cells, luminescence, 24 h | 0.13% of 410,000 active | Potency, µM (doses to about 38.3 µM), hits mostly inhibitors;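 further: loss of luciferase light is scored as toxicity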
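1536-well qHTS counterscreen of the MLSMR; 200 cells/uL, 12 h pre-incubation, 23 nL cpd, 24 h at 37 deg C 5% CO2, luciferase detection reagent, 12 min RT, luminescence. Inhibition = undesired.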
ClpP mod = qHTS Assay for Activators of ClpP; Potency, µM (titrated, usually from 57.5 µM); 1.9% of 340,000 active; purified B. subtilis ClpP, FRET peptide cleavage, 20 min; ATP-dependent Clp protease proteolytic subunit (Bacillus subtilis (strain 168)), P80244; active means well fitted falling curve with a large enough effect; inconclusive means small, poorly fitted or top-dose-only effect; inactive means no such curve, though single readings can be large or run the other way; further: the source files actives as falling curves though it sought activators and does not explain the sign; nearly all actives have a fitted effect of over 65% in size
Target sequence (P80244 whole entry, looked up): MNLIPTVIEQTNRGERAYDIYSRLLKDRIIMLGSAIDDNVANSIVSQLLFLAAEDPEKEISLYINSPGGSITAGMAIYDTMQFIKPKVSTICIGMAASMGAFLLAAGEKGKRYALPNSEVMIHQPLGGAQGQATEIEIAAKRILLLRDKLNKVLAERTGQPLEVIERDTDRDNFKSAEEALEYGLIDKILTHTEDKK
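Buffer: 100 mM Tris/HCl pH8, 100 mM KCl, 0.05% low protease BSA, 2.5% glycerol, 0.01% Tween-20. ClpP 10 microg/mL final; 20 min RT; delta FRET normalized to ADEP and DMSO controls.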
Hits are given with their value; 0 = inactive; ? = inconclusive; - = no result shown; [ ] = another dose, or the depositor's remark. Compounds with a hit are over-represented: about 3.2% of the library has one in this group of screens. Unless noted, the call rests on the fitted dose curve; in most records, active means well fitted curve in the direction sought with a large enough effect; inconclusive means small, poorly fitted or top-dose-only effect, or another doubt; inactive means no such curve, though single readings can be large; an effect the other way counts as inactive or inconclusive.

SMILES	GLP1R ag	GLP-1R inv ag	GLP1R cytotox	ClpP mod
O=C(COC(=O)C1=NN(c2ccccc2)C(=O)CC1)NCc1ccccc1Cl	0	0	0	28µM
CNc1oc(-c2ccc(Cl)cc2)nc1P(=O)(c1ccccc1)c1ccccc1	0	?	0	28µM
Cc1ccc(-n2ncc3c(SCc4cccc(C)c4)ncnc32)cc1	0	0	0	28µM
COc1ccc(/C(C)=N/NC(=S)Nc2cc(C)ccc2C)cc1	0	?	3.5µM	0
CCOc1ccccc1-c1n[nH]c(=S)o1	0	0	0	?
COC(=O)c1c(NC(=O)CCCOc2cccc(C)c2)sc2c1C(C(=O)OC)CC2 (centres undefined)	-	?	0	0
CCCCOC(=O)c1ccc(NC(=O)C2(c3cccs3)CCOCC2)cc1	-	?	0	0
CCOc1ccc(NC(=O)N2CCC(N3CCCCC3)CC2)cc1	-	0	0	0
Oc1ccccc1C1C=C(c2ccc3c(c2)OCO3)NC(c2cccc(Cl)c2)N1 (centres undefined)	-	-	-	0
Nc1c(Cl)ncnc1N/N=C/c1ccccn1	0	?	0	0
CC(C)COc1ccc(C(=O)Nc2sc3c(c2C(=O)O)CC(C)(C)OC3)cc1	0	11µM	0	-
COc1cccc(-n2ccnc2SCC(=O)Nc2cccc3ccccc23)c1	-	?	0	0
Cc1ccc2nc(-c3ccc(N)cc3)sc2c1	0	4.5µM	0	-
CC(C)CCNC(=S)NC1CCCC1	0	0	0	0
Cc1cc(NC(=O)CC2CCCC2)ccc1Br	0	8.9µM	0	-
Cn1nnnc1SCCCNCc1ccccc1OCc1ccccc1Cl	-	?	?	0
CN(Cc1ccc(F)cc1)C(=O)c1cccc(S(=O)(=O)N2CCN(c3ccccc3)CC2)c1	0	?	0	0
O=C(Nc1nc(-c2ccc(S(=O)(=O)N3CCOCC3)cc2)cs1)c1ccccc1	0	0	0	0
Cc1ccc(CNC(=O)CCC(=O)Nc2nnc(C3CCCCC3)s2)cc1	0	0	0	28.2µM
COc1ccccc1CNC(=O)Cc1c(C)c2cc3c(C)coc3c(C)c2oc1=O	-	0	0	0
Cc1ccc(NC(=O)c2cc3ccccc3o2)cc1Cl	0	13µM	0	0
CCN(CC)c1ccc(-c2nn3c(-c4ccccc4OC)nnc3s2)cc1	0	0	?	7.9µM
CCOc1ccc(NC(=O)c2sc3nc4c(c(-c5ccc(OC)cc5)c3c2N)C(=O)CC(C)(C)C4)cc1	-	0	0	0
CCS(=O)(=O)c1oc(-c2ccc(F)cc2)nc1S(=O)(=O)c1ccccc1	-	?	?	0
CCOc1ccc(OCC(=O)Nc2ccccc2N2CCCC2)cc1	0	10µM	0	0
SMILES	GLP1R ag	GLP-1R inv ag	GLP1R cytotox	ClpP mod
O=C(Cc1ccc(Cl)c(Cl)c1)Nc1ccccc1N1CCCC1	0	10µM	0	0
C[n+]1ccc(C(c2c[nH]c3ccccc23)c2cc[n+](C)c3ccccc23)c2ccccc21	-	-	-	0
CCN1C(=O)[C@H]2[C@@H](c3ccc(-c4ccc(OC)cc4)c(OC)c3)N[C@@](Cc3ccccc3)(C(=O)OC)[C@H]2C1=O	0	0	0	25.1µM
Cn1ccnc1SCC(=O)N1CCc2ccccc21	0	0	?	0
O=C(NCc1ccccc1)/C(=C/c1ccc(OC(F)F)cc1)c1ccccc1	0	?	0	0
Cc1ccc(-c2nn(-c3ccccc3)cc2C2SCC(=O)N2Cc2ccccc2)o1 (centres undefined)	0	11µM	0	?
COc1ccccc1CNC(=O)C1CCN(S(=O)(=O)c2cn(C)cn2)CC1	-	0	0	0
COc1ccc(C(=O)C/C(=C\C(=O)c2ccc(C)cc2)c2ccccc2)cc1	0	4.5µM	0	0
O=S(=O)(Cc1ccc(Cl)cc1)c1ccccc1-c1nnc(-c2ccccc2)o1	0	0	0	32µM
COc1ccccc1NS(=O)(=O)c1cc(C(=O)NCC(c2ccco2)N2CCCCC2)ccc1C (centres undefined)	0	10µM	0	0
CCN(CC)CCNC(=O)c1ccc2c(=O)n3nc(Nc4ccccc4)sc3nc2c1	-	0	0	0
CC(=O)c1c(C)nn(CC(=O)NC2CCCN(Cc3ccc(CC(C)C)cc3)C2)c1C (centres undefined)	0	11.2µM	0	0
Cc1cc(C)c2sc(N(CCN(C)C)C(=O)c3cc(Cl)sc3Cl)nc2c1	0	?	0	-
O=C(Nc1ccc(/C=C/c2nc3ccccc3o2)cc1)c1cccc(C(F)(F)F)c1	0	3.2µM	0	16µM
CCN(Cc1ccc(OC)c(F)c1)C(=O)CCl	0	3.16µM	0	-
CCN(CC(=O)Nc1ccc(NC(C)=O)cc1)C(=O)/C=C/c1cn(-c2ccccc2)nc1-c1cccs1	0	0	0	?
Clc1ccc(CNc2nc(CN3CCOCC3)nc3scc(-c4ccccc4)c23)cc1	0	3.16µM	?	0
OC(CNCc1ccco1)COc1ccccc1 (centres undefined)	0	0	0	14.1µM
CC(O)Cn1ccccc1=N (centres undefined)	0	0	0	16µM
COc1ccc(-c2c3c(=O)n(C)c(=O)n(C)c3cn2-c2cc(OC)ccc2OC)cc1	0	0	0	28µM
CC1(C)Cc2c(C#N)c(NCc3ccco3)nc(-c3ccco3)c2CO1	0	0	0	32µM
NC(=O)[C@H]1CC2(CC(c3cccc(NC(=O)COc4ccc(Cl)cc4)c3)=NO2)CN1C(=O)C(c1ccccc1)c1ccccc1 (some centres undefined)	0	5.62µM	?	0
CC(C)(C)C(=O)/C(=C/c1ccc(Cl)cc1)n1cncn1	0	3.98µM	0	0
COC(=O)CSc1nc2sc3c(c2c(=O)n1-c1ccccc1)CCN(C)C3	0	0	0	18µM
Cc1ccc(CNc2nc3ccc(Cl)cc3n3cnnc23)cc1	-	0	0	0
SMILES	GLP1R ag	GLP-1R inv ag	GLP1R cytotox	ClpP mod
CN(C)c1ccc(NC(=O)CC(NCc2cccnc2)C(=O)O)cc1 (centres undefined)	-	0	0	0
CSc1nc(NCC(C)C)c2c3c(sc2n1)CN(C)CC3	0	0	0	?
O=S(=O)(c1cccc(-c2nnc(SCc3nc4ccccc4s3)o2)c1)N1CCOCC1	0	0	0	28µM
NC(=O)C1CCN(Cc2nc3cc(Cl)ccc3c(=O)[nH]2)CC1	0	0	0	0
O=C(c1ccco1)N1CCN(C(=O)C2CCCc3c2[nH]c2ccc(Cl)cc32)CC1 (centres undefined)	0	5µM	0	0
COc1ccccc1Cc1nc2ccccc2nc1SCC(=O)NCc1ccc(F)cc1	-	0	0	0

High-throughput results deposited in PubChem by National Center for Advancing Translational Sciences (NCATS).
